Data as given in paper PMC7819943, “Rice protein-binding microarrays: a tool to detect cis-acting elements near promoter regions in rice”.
In all, about 39,000 sequences were measured (“fluorescence intensity (a.u.)”: median about 4,300, highest 2% from about 39,000 on). This is one part of a sample in which the highest values are shown more often than they occur.

Target: T1, OsSMF1 (Oryza sativa, UniProt Q6ZLB0 1-436)
T1 sequence: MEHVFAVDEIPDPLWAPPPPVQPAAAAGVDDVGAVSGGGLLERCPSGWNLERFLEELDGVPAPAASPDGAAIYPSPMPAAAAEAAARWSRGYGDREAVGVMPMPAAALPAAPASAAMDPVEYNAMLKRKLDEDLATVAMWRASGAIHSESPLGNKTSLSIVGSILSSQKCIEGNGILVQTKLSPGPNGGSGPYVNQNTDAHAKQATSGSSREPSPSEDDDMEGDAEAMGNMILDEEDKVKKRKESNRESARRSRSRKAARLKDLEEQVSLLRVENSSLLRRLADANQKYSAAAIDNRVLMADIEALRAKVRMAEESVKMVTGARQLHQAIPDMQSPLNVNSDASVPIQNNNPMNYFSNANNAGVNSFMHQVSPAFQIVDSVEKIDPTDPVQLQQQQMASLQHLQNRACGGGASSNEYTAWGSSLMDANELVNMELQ
Test: protein-binding microarray (RPBM); PBS, 2% BSA, 51.3 ng/ul salmon testes DNA, 50 uM zinc acetate, 200 nM TF, 25 C, 1 h; high values mean tight binding
Settings: protein: recombinant; tags: N-terminal polyhistidine and DsRed monomer fusion (pET32a); chain copies: 2; label: CyDye5-dUTP incorporated in the synthesized complementary strand; 3' TTTTT single-stranded linker to array surface; dsDNA, one strand shown
In short: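 The binding signal is fluorescence intensity per array feature (arbitrary units). Readings came from an Axon 4000B scanner after a washed, 2% BSA-blocked, double-stranded custom Agilent array had been incubated for 1 h at 25 °C with 200 nM protein and 50 µM zinc acetate. The protein was a Ni–NTA-purified transcription factor fused N-terminally to polyhistidine and DsRed, expressed in E. coli BL21-CodonPlus.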

Row | Sequence | binding signal
1 | ACATCCGAGAGACTAGGCCGACAAATCACCACCGACACGTCGGAGTCACCTAGTGCAG | 5890 fluorescence intensity (a.u.)
2 | ACAGGCATAGAGGCTGCTGACACACACCATCCGATCTGTCCGGAGTCACCTAGTGCAG | 4990 fluorescence intensity (a.u.)
3 | GCATGCGGGATAGGAGCTTGACTAGCATGACGAGGCAGAACGGAGTCACCTAGTGCAG | 5890 fluorescence intensity (a.u.)
4 | TTGGGCGGCGGTGCGGGGAGGCTGAGGGGCGGCGCCGGCGCGGAGTCACCTAGTGCAG | 3580 fluorescence intensity (a.u.)
5 | GAACTACTAAACGGTACGTCTTTTCGTTTAAAAGAATATCCGGAGTCACCTAGTGCAG | 39400 fluorescence intensity (a.u.)
6 | TCCGCCGTCGCCGCTCCGTCCATCGCCCGCCGTCACCGCCCGGAGTCACCTAGTGCAG | 4040 fluorescence intensity (a.u.)
7 | TTCTCCGGCCGCCGCCGCCATCGCCGCCGGCCGTAGCATGCGGAGTCACCTAGTGCAG | 56000 fluorescence intensity (a.u.)
8 | TCCATGCTGGTTTTAGTCCTACGTGACAATACAGTCAGCACGGAGTCACCTAGTGCAG | 5640 fluorescence intensity (a.u.)
9 | CTCTGCACAATTGCACCAACCCCAAAGCTTGGCTAAGCTCCGGAGTCACCTAGTGCAG | 51000 fluorescence intensity (a.u.)
10 | GAGCTCCGCCAGTACGAGTACAGACCCAGCTTCGCCGGCGCGGAGTCACCTAGTGCAG | 3580 fluorescence intensity (a.u.)
11 | TAAGAAAACTACAGCTTTATTACTCAAACTTAATATTAACCGGAGTCACCTAGTGCAG | 39800 fluorescence intensity (a.u.)
12 | ATCAAAGAGGATTCTGTATTGTATTGGCAACAACCGAAAACGGAGTCACCTAGTGCAG | 13800 fluorescence intensity (a.u.)
13 | TTATTTCTACTGCCACGTAGGTGCCACGTCAACGCCACGTCGGAGTCACCTAGTGCAG | 37400 fluorescence intensity (a.u.)
14 | CAACACGCTCGATATCATCTAGTTAAACTAACCTAGTGTGCGGAGTCACCTAGTGCAG | 42700 fluorescence intensity (a.u.)
15 | CGCCATGTGTCAACTGGCATGGCCGTGCGCTGGCACACACCGGAGTCACCTAGTGCAG | 5160 fluorescence intensity (a.u.)
16 | ACTCTAAATTTAAACTTTTCACTCAATTGAAACTTTTCAACGGAGTCACCTAGTGCAG | 24700 fluorescence intensity (a.u.)
17 | CCTCCTGCTCAGAGGCAGTTCGGTGACGAGCGGGTTGGAGCGGAGTCACCTAGTGCAG | 24400 fluorescence intensity (a.u.)
18 | AGACTGAAAGAGAGAGGAAGGAAGAGAGATGACGTGGCATCGGAGTCACCTAGTGCAG | 35800 fluorescence intensity (a.u.)
19 | GGCAGCCATTCCCACCGCGCCACACGCGCCACACGCCCCGCGGAGTCACCTAGTGCAG | 3240 fluorescence intensity (a.u.)
20 | CTTATTATGGTTATATGTGCAGGTATGGAGTAATAACTGACGGAGTCACCTAGTGCAG | 46400 fluorescence intensity (a.u.)
21 | GGCTCCGTCTTATCCTAACAACGCCAAGGGGCCACGTATGCGGAGTCACCTAGTGCAG | 7210 fluorescence intensity (a.u.)
22 | ACGAGCCCACGAGGTTGATGACGACGAAGCCGAAGAGTTGCGGAGTCACCTAGTGCAG | 4660 fluorescence intensity (a.u.)

Row | Sequence | binding signal
23 | AAAAGCCCACCACCACCCAACCCGCCCAACGCCACGTCACCGGAGTCACCTAGTGCAG | 24800 fluorescence intensity (a.u.)
24 | AGCAAATATTTACTGTAGTACTACACTGTCAAATCATGTACGGAGTCACCTAGTGCAG | 3610 fluorescence intensity (a.u.)
25 | GTTGACCCGCAGTTCCCCTTTGTTTTCCACGTGTTTCTTCCGGAGTCACCTAGTGCAG | 7790 fluorescence intensity (a.u.)
26 | GGATGCATGCATGCTGATGATGTCAGGCTGATACGTGCGTCGGAGTCACCTAGTGCAG | 7340 fluorescence intensity (a.u.)
27 | GCCACACCTCCCATTCCTTAGCCAAACACTCGCACTACTCCGGAGTCACCTAGTGCAG | 3200 fluorescence intensity (a.u.)
28 | TTAGTGAACGGTGCAACGCGTCAAGGACGAGTCAACGCGCCGGAGTCACCTAGTGCAG | 4850 fluorescence intensity (a.u.)
29 | CCCATGGCGTGCCACTCCGGCGGTCCGGCCGCCACGTCAGCGGAGTCACCTAGTGCAG | 38500 fluorescence intensity (a.u.)
30 | CCTCCGCCTTGTCCGCGTCCACGTCCACGGCCGCCGCCACCGGAGTCACCTAGTGCAG | 6310 fluorescence intensity (a.u.)
31 | GCGGCGGTGTCTCGCGCCGCCAGCCTACAAATGGGGAGAGCGGAGTCACCTAGTGCAG | 40300 fluorescence intensity (a.u.)
32 | ATATTGTCACGTGTCACATGTTAGTTTGTTCAGGAACGGACGGAGTCACCTAGTGCAG | 5880 fluorescence intensity (a.u.)
33 | CTCCTACATGCACTCCCCTCTACAAAACCACAACCAGCATCGGAGTCACCTAGTGCAG | 3600 fluorescence intensity (a.u.)
34 | GTTCTGTCTTAACCTGCTTTCATATTAATTGTTAAAGTTGCGGAGTCACCTAGTGCAG | 3280 fluorescence intensity (a.u.)
35 | TCGCTGCCCTCCCGCCCGTTGGCCGAAGGGGAAGAAGGGGCGGAGTCACCTAGTGCAG | 36900 fluorescence intensity (a.u.)
36 | CTCTCCTCTTTGCATGCATTCCTCCTGCCAAGAGTGCTGACGGAGTCACCTAGTGCAG | 3400 fluorescence intensity (a.u.)
37 | CCCACGTGGGTCCCACGCTGACTCAGCCGCCACGTAGATCCGGAGTCACCTAGTGCAG | 25400 fluorescence intensity (a.u.)
38 | TTTCTTTTCAGACGATGACGTCACACCGTTCTTCATGTATCGGAGTCACCTAGTGCAG | 12300 fluorescence intensity (a.u.)
39 | TATCATACAAATGACGACACCACACAAACGGCGGCCCAAGCGGAGTCACCTAGTGCAG | 4320 fluorescence intensity (a.u.)
40 | CTCCGATGGAAGCCACGTCCTGTCCAATTCCCAAACTAACCGGAGTCACCTAGTGCAG | 4220 fluorescence intensity (a.u.)
41 | GCGCCCTCCTCCTGCCACGTCGGTTCGCGTGCGCCACGGTCGGAGTCACCTAGTGCAG | 19500 fluorescence intensity (a.u.)
42 | TTGAAACTGTGCATGCGCATCACCTTCATGCCCAAAATTTCGGAGTCACCTAGTGCAG | 3160 fluorescence intensity (a.u.)
43 | TCTCTTCCCCTCTCCGCGCCGCCCTCCGCCCCGCCCGCGGCGGAGTCACCTAGTGCAG | 3270 fluorescence intensity (a.u.)
